Compounds without any hit were thinned out: in the full panel of roughly 79,000, 15% have a hit. Active and inactive are the calls of the source. Cut-off read from the data, not from the text of the source: active = growth inhibition above about 70%; inactive = the rest.
Legend:
[1] = NCI Yeast Anticancer Drug Screen. Data for the rad52 strain (AID 147);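 note: 0% = growth of vehicle-treated control cultures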; details: S. cerevisiae rad52 mutant growth inhibition, active compounds read high
How it was run: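 Measured: yeast growth inhibition. System: strain with a defined DNA damage repair alteration. Reference: vehicle-treated control cultures.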

[2] = NCI Yeast Anticancer Drug Screen. Data for the wt1 strain (AID 149);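 note: 0% = growth of vehicle-treated wt1 cultures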; details: S. cerevisiae wt1 strain (SPY 50644) growth inhibition, active compounds read high
How it was run: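 Each compound is tested on wt1 yeast and the loss of growth versus vehicle gives the inhibition value.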

[3] = NCI Yeast Anticancer Drug Screen. Data for the rad50EPP+ strain (AID 151);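 note: 0% = growth of vehicle-treated control cultures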; details: S. cerevisiae rad50 mutant strain, active compounds read high
How it was run: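 One strain with a rad50 alteration (rad50EPP+) was compound-treated, its growth then compared to that of vehicle controls.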

[4] = NCI Yeast Anticancer Drug Screen. Data for the mgt1 strain (AID 153); details: S. cerevisiae mgt1 mutant growth inhibition, active compounds read high
How it was run: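 After exposure of the mgt1 yeast mutant to compound, growth was measured and reported as inhibition compared with vehicle controls.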

[5] = NCI Yeast Anticancer Drug Screen. Data for the mec2-1 strain (AID 157); details: S. cerevisiae mec2-1 strain, active compounds read high
How it was run: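 Test agents were screened against the mec2-1 yeast strain, with defined DNA repair or cell cycle alteration. Growth was scored as inhibition against vehicle-only controls.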

[6] = NCI Yeast Anticancer Drug Screen. Data for the rad14 strain (AID 159);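 note: 0% = growth of vehicle-treated control cultures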; details: S. cerevisiae rad14 strain growth inhibition, active compounds read high
How it was run: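 Inhibition of growth is reported for a repair-deficient yeast mutant following compound treatment, calculated relative to cultures that received vehicle.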

[7] = NCI Yeast Anticancer Drug Screen. Data for the sgs1 mgt1 strain (AID 161);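 note: 0% = growth of cultures given vehicle only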; details: S. cerevisiae sgs1 mgt1 strain, active compounds read high
How it was run: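 Genetically altered yeast, compound exposure, growth inhibition relative to vehicle.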

[8] = NCI Yeast Anticancer Drug Screen. Data for the CLN2oe strain (AID 163);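 note: 0% = growth of vehicle-only control cultures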; details: S. cerevisiae CLN2oe strain, active compounds read high
How it was run: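 Here, growth inhibition in a cell-cycle-altered yeast strain after compound exposure was quantified against vehicle control growth.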

[9] = NCI Yeast Anticancer Drug Screen. Data for the cln2 rad14 strain (AID 165);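 note: 0% = growth equal to vehicle treated cultures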; details: S. cerevisiae cln2 rad14 strain, active compounds read high
How it was run: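 Growth of compound-exposed yeast (cln2 rad14 genotype) measured and expressed as inhibition relative to vehicle.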

[10] = NCI Yeast Anticancer Drug Screen. Data for the bub3 strain (AID 167); details: S. cerevisiae bub3 mutant strain, active compounds read high
How it was run: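 Mutant yeast screening strain plus compound; vehicle-treated cultures serve as the 0% inhibition reference.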

[11] = NCI Yeast Anticancer Drug Screen. Data for the wt2 strain (AID 169); details: S. cerevisiae wt2 strain growth inhibition, active compounds read high
How it was run: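 Genetically defined yeast strains from a DNA-repair/cell-cycle panel were used. Compound-exposed yeast growth was measured, and the inhibition was calculated relative to vehicle treatment.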

[12] = NCI Yeast Anticancer Drug Screen. Data for the mlh1 strain (AID 171);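 note: 0% = growth of vehicle-treated control cultures of the same strain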; details: S. cerevisiae mlh1 strain growth inhibition, active compounds read high
How it was run: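 Here the genetically defined yeast mutant is grown with each compound, and the extent to which its growth falls below that of vehicle-exposed cells is reported.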

[13] = NCI Yeast Anticancer Drug Screen. Data for the sgs1 strain (AID 173);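 note: 0% = growth of vehicle-only control cultures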; details: S. cerevisiae sgs1 mutant, active compounds read high
How it was run: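 Relative growth inhibition, referenced to vehicle, was determined in a yeast strain with a defined alteration affecting DNA damage repair or cell cycle control after compound exposure.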

[14] = NCI Yeast Anticancer Drug Screen. Data for the mlh1 rad18 strain (AID 175); details: S. cerevisiae mlh1 rad18 strain growth inhibition, active compounds read high
How it was run: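 In this whole-cell yeast screen, a strain with altered DNA damage repair is challenged with compound, and its growth is measured against matched vehicle-treated controls.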

[15] = NCI Yeast Anticancer Drug Screen. Data for the rad18 strain (AID 177); details: S. cerevisiae rad18 mutant growth inhibition, active compounds read high
How it was run: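 Screen uses a yeast strain with a defined lesion in DNA damage repair; compound effect is read as loss of growth compared to untreated vehicle cultures.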

[16] = NCI Yeast Anticancer Drug Screen. Data for the rad50 strain (AID 155);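 note: 0% = growth of vehicle-only cultures of the same strain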; details: S. cerevisiae rad50 strain growth inhibition, active compounds read high
How it was run: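 Vehicle-treated cultures provide the reference for the growth inhibition reported for compound-exposed, repair-deficient yeast.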

[17] = at 5.0 µM (retest, dose inferred, filed as 0.5)
[18] = at 50.0 µM (retest, dose inferred, filed as 5.0)

Measured: growth inhibition

OC1CCCc2c1cc1ccc3cccc4ccc2c1c34 (stereo not drawn)
inactive: [1]; at 1.2 µM -7% | [1]; at 3.7 µM -2% | [2]; at 1.2 µM -2% | [2]; at 3.7 µM -10% | [3]; at 1.2 µM 0% | [3]; at 3.7 µM 37% | [3]; at 11.0 µM 46% | [3]; at 33.0 µM 57% | [3]; at 100.0 µM 62% | [4]; at 1.2 µM -4% | [4]; at 3.7 µM -8% | [5]; at 1.2 µM -5% | [5]; at 3.7 µM -5% | [5]; [17] 12% | [6]; at 1.2 µM 0% | [6]; at 3.7 µM 13% | [7]; [17] 29% | [8]; at 1.2 µM -9% | [8]; at 3.7 µM -14% | [9]; [17] -4% | [10]; at 1.2 µM -11% | [10]; at 3.7 µM -3% | [10]; [17] 4% | [11]; at 1.2 µM -1% | [11]; at 3.7 µM 10% | [12]; at 1.2 µM -16% | [12]; at 3.7 µM -10% | [13]; at 1.2 µM -8% | [13]; at 3.7 µM -3% | [14]; [17] 52% | [15]; at 1.2 µM -11% | [15]; at 3.7 µM -3%
active: [1]; at 11.0 µM 98% | [1]; at 33.0 µM 96% | [1]; at 100.0 µM 91% | [2]; at 11.0 µM 99% | [2]; at 33.0 µM 98% | [2]; at 100.0 µM 92% | [4]; at 11.0 µM 99% | [4]; at 33.0 µM 98% | [4]; at 100.0 µM 90% | [5]; at 11.0 µM 99% | [5]; at 33.0 µM 96% | [5]; [18] 93% | [5]; at 50.0 µM 94.1% | [5]; at 100.0 µM 88% | [6]; at 11.0 µM 99% | [6]; at 33.0 µM 97% | [6]; at 100.0 µM 91% | [7]; [18] 94% | [7]; at 50.0 µM 97.4% | [8]; at 11.0 µM 99% | [8]; at 33.0 µM 97% | [8]; at 100.0 µM 91% | [9]; [18] 94% | [9]; at 50.0 µM 94% | [10]; at 11.0 µM 98% | [10]; at 33.0 µM 97% | [10]; [18] 92% | [10]; at 50.0 µM 95.5% | [10]; at 100.0 µM 89% | [11]; at 11.0 µM 100% | [11]; at 33.0 µM 98% | [11]; at 100.0 µM 94% | [12]; at 11.0 µM 98% | [12]; at 33.0 µM 97% | [12]; at 100.0 µM 90% | [13]; at 11.0 µM 99% | [13]; at 33.0 µM 97% | [13]; at 100.0 µM 90% | [14]; [18] 93% | [14]; at 50.0 µM 94.8% | [15]; at 11.0 µM 99% | [15]; at 33.0 µM 98% | [15]; at 100.0 µM 92%

CCCCCCc1cc(C(=O)OC/C(C)=N/NC(N)=O)c2ccccc2n1
active: [10]; [18] 77%
inactive: [1]; at 1.2 µM -1% | [1]; at 3.7 µM -1% | [1]; at 11.0 µM 1% | [1]; at 33.0 µM -1% | [1]; at 100.0 µM -3% | [2]; at 1.2 µM -2% | [2]; at 3.7 µM 1% | [2]; at 11.0 µM -4% | [2]; at 33.0 µM -5% | [2]; at 100.0 µM -5% | [3]; at 1.2 µM -1% | [3]; at 3.7 µM -3% | [3]; at 11.0 µM -4% | [3]; at 33.0 µM 2% | [3]; at 100.0 µM 3% | [16]; at 1.2 µM -3% | [16]; at 3.7 µM -3% | [16]; [17] -3% | [16]; at 11.0 µM 0% | [16]; at 33.0 µM -4% | [16]; [18] 32% | [16]; at 50.0 µM 26.6% | [16]; at 100.0 µM -4% | [5]; at 1.2 µM -4% | [5]; at 3.7 µM -2% | [5]; [17] -6% | [5]; at 11.0 µM -6% | [5]; at 33.0 µM -3% | [5]; [18] 42% | [5]; at 50.0 µM -1.15% | [5]; at 100.0 µM -7% | [6]; at 1.2 µM 0% | [6]; at 3.7 µM 3% | [6]; at 11.0 µM 3% | [6]; at 33.0 µM 0% | [6]; at 100.0 µM -4% | [7]; [17] -4% | [7]; [18] 47% | [7]; at 50.0 µM 31% | [8]; at 1.2 µM -3% | [8]; at 3.7 µM -11% | [8]; at 11.0 µM -5% | [8]; at 33.0 µM -13% | [8]; at 100.0 µM -10% | [9]; [17] -1% | [9]; [18] 21% | [9]; at 50.0 µM -12.3% | [10]; at 1.2 µM 0% | [10]; at 3.7 µM -4% | [10]; [17] -2% | [10]; at 11.0 µM -2% | [10]; at 33.0 µM 3% | [10]; at 50.0 µM 68.5% | [10]; at 100.0 µM 5% | [11]; at 1.2 µM 0% | [11]; at 3.7 µM -1% | [11]; at 11.0 µM 0% | [11]; at 33.0 µM -2% | [11]; at 100.0 µM -4% | [12]; at 1.2 µM -3% | [12]; at 3.7 µM -4% | [12]; at 11.0 µM -4% | [12]; at 33.0 µM -5% | [12]; at 100.0 µM -5% | [13]; at 1.2 µM -4% | [13]; at 3.7 µM -4% | [13]; at 11.0 µM -6% | [13]; at 33.0 µM -5% | [13]; at 100.0 µM -4% | [14]; [17] -4% | [14]; [18] 50% | [14]; at 50.0 µM 61.4% | [15]; at 1.2 µM -1% | [15]; at 3.7 µM -2% | [15]; at 11.0 µM -4% | [15]; at 33.0 µM -7% | [15]; at 100.0 µM -7%
